According to ChEMBL document CHEMBL3988442, “University of Dundee, Small-Polar-MMV Screening Library” (2021):
About 13,000 (27%) of roughly 48,000 compounds showed an effect of 50% or more. This is one part of the list.

tested on: Wolbachia pipientis; experiment: Anti-Wolbachia Cell-Based Screen; assay type: functional; parameters: scale not given: in the data most compounds retested in dose-response had high values; conditions: 5 µM

| Structure (SMILES) | Percent Effect |
| --- | --- |
| CN(Cc1ccco1)C(=O)NCc1ccnc(SC(C)(C)C)c1 | 12.7% |
| Cc1ccc(-c2nc(CN3CCC(C(=O)N(C)C)CC3)cs2)o1 | 9.027% |
| Cc1cc(C(=O)CN2C(=O)c3ccccc3CS2(=O)=O)c(C)[nH]1 | 11.78% |
| O=C(NCc1cn2c(n1)CN(CC1CCOCC1)CC2)C1CCC1.O=C(O)C(F)(F)F | -3.322% |
| O=C(O)C(F)(F)F.O=C(c1ccco1)N1CCO[C@@H]2CN(Cc3nccs3)CC[C@@H]2C1 | 104% |
| CCn1nc(C)c(CN(CCOC)C(=O)c2cnc(C)nc2O)c1C | -5.757% |
| Cc1c(Cl)cc(C(=O)N(CCO)Cc2nccn2C)cc1Cl | -0.9396% |
| Cc1nc2cc(=O)[nH]n2c(C)c1CNC(=O)c1cnn(C(C)(C)C)c1 | -22.93% |
| COc1ccc(-n2ncc(C(C)NC3Cc4ccccc4C3)c2C)cc1 (configuration not stated) | 4.346% |
| CCN1CCn2c(C)cnc2C12CCN(C(=O)NCC(C)C)CC2.O=C(O)C(F)(F)F | 99.78% |
| Cc1ccc(C(=O)NCc2ccc(N3CCNC(=O)C3)c(F)c2)cc1 | -3.953% |
| COc1cccc2c1OCC(C(=O)N(Cc1ccncc1)CC(C)C)C2 (configuration not stated) | -1.678% |
| CN(Cc1cnn(C)c1)C(=O)c1cc2ccccc2c(=O)[nH]1 | -10.85% |
| COc1cccc(OC)c1-c1ccnc2cc(CC(=O)NC(C)C)nn12 | 87.37% |
| CC(C)c1cc(COCCC(=O)O)no1 | 121.8% |
| CCCN(Cc1cnn(C)c1)CC1CCCN(S(C)(=O)=O)C1 (configuration not stated) | -6.058% |
| CCN(CC(=O)NC(C)(C)C)Cc1cccc2c1OCCO2 | -0.7065% |
| Cc1ccc(CNC(=O)NCC(=O)N2CCCC2)c(N2CCCC2)c1 | -13.16% |
| CCc1noc(CS(=O)(=O)C/C=C/c2ccccc2)n1 | -3.698% |

| Structure (SMILES) | Percent Effect |
| --- | --- |
| Cc1noc(C)c1CC(=O)N1CC[C@@](C)(O)[C@H](Oc2ccccc2)C1 | 138.5% |
| N#Cc1ccc(N2CCC3(CC2)CC(Oc2cccnc2)CO3)cc1.O=C(O)C(F)(F)F (configuration not stated) | 18.7% |
| Cc1noc([C@@H]2C[C@H]3CN(C(=O)C4CCN(C)CC4)C[C@H]3O2)n1.O=C(O)C(F)(F)F | 11.84% |
| Cn1cc(C2=NOC(C(=O)NC3(c4ccccc4)CCCC3)C2)cn1 (configuration not stated) | 117.7% |
| CCS(=O)(=O)N1CCC2(CC(=O)N(c3ccc4c(c3)OCO4)C2)C1 (configuration not stated) | -0.7388% |
| CCc1nnc(CNc2ccc(CC(=O)N3CCSCC3)cc2)o1 | 7.337% |
| CS(=O)(=O)NC1CCN(C(=O)NCCc2ccccc2F)CC1 | 4.744% |
| O=C(O)CCc1cc2n(n1)CCCN(C(=O)c1ccc(F)cc1F)C2 | -66.14% |
| O=C1CC[C@H]2[C@H](CCN2C(=O)C2CCCO2)N1Cc1ccncc1 (some centres not stated) | 9.155% |
| COc1ccc(N(C(=O)Cc2ccc(C)nc2)C(C)C)cc1F | -2.597% |
| COCC(=O)N1CCCC(C(=O)N(C)CCCc2cnn(C)c2)C1 (configuration not stated) | 14.99% |
| CCc1c(C(=O)NCC(=O)OCC2CC2)cnn1-c1ccc(C)cc1 | -8.085% |
| COc1ccc(CNCCc2ccn(-c3ccccc3)n2)cc1O | 7.82% |
| O=C(Cc1cccs1)NCC1(O)CCc2ccccc2C1 (configuration not stated) | 1.555% |
| CNS(=O)(=O)CCNCC1(O)CCCN(CCC2CCCCC2)C1=O (configuration not stated) | 1.698% |
| COCCn1cc(NC(=O)NC(C)CCc2ccccc2)ccc1=O (configuration not stated) | -2.537% |
| CCn1ncc2c1C(COCC1CC1)N(Cc1ccccn1)CC2.O=C(O)C(F)(F)F.O=C(O)C(F)(F)F (configuration not stated) | 3.009% |
| CCc1nsc(NC2CCOC3(CCCC3)C2)n1 (configuration not stated) | -3.423% |
| CCc1nc(CN2CCOC(CN(CC)c3cccnn3)C2)cs1 (configuration not stated) | 0.2652% |

| Structure (SMILES) | Percent Effect |
| --- | --- |
| COc1ccc(C(C(=O)O)N(C)CCN2CCCC2)c(C)c1 (configuration not stated) | 0.7603% |
| CN1CCN(C2CCN(CCOc3ccc(F)cc3)CC2)C1=O | -2.232% |
| CC1(C)CC(N(Cc2ccncc2)Cc2cccnc2)CC(C)(C)N1.O=C(O)CC(O)(CC(=O)O)C(=O)O | 106.8% |
| O=C(CN1CCCNC1=O)Nc1ccccc1C(=O)C1CCCC1 | 8.695% |
| CCn1ncnc1C(C)NC(=O)Cc1cc2c(cc1Cl)OCCO2 (configuration not stated) | 1.538% |
| Cc1ccc2[nH]c(=O)cc(C(=O)N[C@@H]3C[C@@H](CO)N(C)C3)c2c1 | 108.3% |
| CNC(=O)COc1nc(C(C)(C)C)no1 | -5.111% |
| N#CCCCn1nnnc1Cc1ccc(Br)cc1 | -5.124% |
| CC(=O)NCc1ccc(-c2ccccc2C(=O)O)cn1 | 125.9% |
| COCCN(C)C[C@H]1C[C@@H](CO)CN(C(=O)c2ccn(C)c(=O)c2)C1 | 96.22% |
| Cc1cc(=O)n2nc(Oc3cc(Cl)cc(Cl)c3)sc2n1 | 108.5% |
| Cc1noc(C2CCC3(CCN(C(=O)c4cc(C5CC5)on4)CC3)O2)n1 (configuration not stated) | 104.1% |
| CN(C)CCOCC1CN(C(=O)N2CCCC2)Cc2ccnn2C1.O=C(O)C(F)(F)F.O=C(O)C(F)(F)F (configuration not stated) | -8.834% |
| Cc1cc(CN2CCOCS2(=O)=O)ccc1F | -11.48% |
| CCS(=O)(=O)N1C[C@@H](c2ccccc2)[C@@]2(CCNC2=O)C1 | 107.9% |
| CNC(=O)C1CCN(c2ncnc3c2CCN(C(=O)C2CC2)C3)C1 (configuration not stated) | -3.996% |
| COCc1ccccc1CNc1nnc(C)c(C)c1C#N | -9.449% |
| CC(C)(CNC(=O)c1ccco1)NC(=O)OC(C)(C)C | -7.413% |
| CCC(C)(C)n1nnnc1C(c1cccs1)N1CCc2ccccc2C1 (configuration not stated) | 110.2% |
